Source: PubChem BioAssay AID1159580 (chemical genetic matrix, 2015)
Among all 5,500 compounds or so, about 2,000 (36%) were called active. About 18% were inconclusive and are not listed. Cut-off read from the data, not from the text of the source: active = normalized growth mostly below about 0.91 (no sharp cut-off); inconclusive = no clear call, values can overlap the other calls; inactive = mostly above about 0.92. Some of the results follow.

Test: chemical genetic growth profiling, strain panel (AID 1159580);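 note: tested at 20 µM; growth read once vehicle control cultures reached saturation at 30 °C; 1 = growth at the plate median or of vehicle wells; lower values mean less growth of the strain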
Settings: S. cerevisiae deletion strains, growth OD

Measured: normalized growth

CC(=O)NCCCS(=O)(=O)O
inactive: locus YAL021C, strain ccr4, hits give low values 0.994 | locus YAL026C, strain drs2, hits give low values 1.02 | locus YAL030W, strain snc1, hits give low values 1.01 | locus YBL061C, strain skt5, hits give low values 1.01 | locus YBR009C, strain hhf1, hits give low values 1.02 | locus YBR023C, strain chs3, hits give low values 1.02 | locus YBR171W, strain sec66, hits give low values 1.03 | locus YBR231C, strain swc5, hits give low values 1.02 | locus YBR279W, strain paf1, hits give low values 1.02 | locus YCL011C, strain gbp2, hits give low values 1.01 | locus YCL016C, strain dcc1, hits give low values 1.02 | locus YCL061C, strain MRC1, hits give low values 1.02 | locus YCL069W, strain vba3, hits give low values 1.01 | locus YCR088W, strain abp1, hits give low values 1.01 | locus YDL005C, strain med2, hits give low values 1.01 | locus YDL040C, strain nat1, hits give low values 1.02 | locus YDR001C, strain nth1, hits give low values 1.01 | locus YDR069C, strain doa4, hits give low values 1.01 | locus YDR137W, strain rgp1, hits give low values 1.03 | locus YDR159W, strain sac3, hits give low values 1.01 | locus YDR195W, strain ref2 1.02 | locus YDR297W, strain sur2, hits give low values 1.01 | locus YDR334W, strain swr1, hits give low values 1.01 | locus YDR335W, strain msn5, hits give low values 1.01 | locus YDR392W, strain spt3, hits give low values 0.984 | locus YEL003W, strain gim4, hits give low values 1.01 | locus YEL037C, strain rad23, hits give low values 1.01 | locus YEL061C, strain CIN8 (second series), hits give low values 1 | locus YER015W, strain faa2, hits give low values 1.01 | locus YER016W, strain bim1, hits give low values 1.02 | locus YER111C, strain swi4, hits give low values 1.02 | locus YER155C, strain BEM2 (second series), hits give low values 1.04 | locus YFR010W, strain ubp6, hits give low values 1.01 | locus YGL167C, strain pmr1, hits give low values 1.01 | locus YGL173C, strain kem1, hits give low values 1.02 | locus YGL227W, strain vid30, hits give low values 1.02 | locus YGL240W, strain doc1, hits give low values 1.02 | locus YGL253W, strain hxk2, hits give low values 1.01 | locus YHR013C, strain ard1, hits give low values 1.05 | locus YHR027C, strain rpn1, hits give low values 1.01 | locus YHR030C, strain SLT2, hits give low values 1.03 | locus YHR079C, strain IRE1, hits give low values 1.04 | locus YHR142W, strain chs7, hits give low values 1.01 | locus YJL092W, strain hpr5, hits give low values 1.01 | locus YJL095W, strain BCK1 (second series), hits give low values 1.01 | locus YJL095W, strain BCK1, hits give low values 1.01 | locus YJL115W, strain asf1, hits give low values 1.01 | locus YJL129C, strain trk1, hits give low values 1.01 | locus YJL154C, strain vps35, hits give low values 1.01 | locus YJL164C, strain tpk1, hits give low values 1 | locus YJL166W, strain qcr8, hits give low values 1.02 | locus YJL187C, strain SWE1, hits give low values 1.01 | locus YJR066W, strain TOR1, hits give low values 0.989 | locus YKL160W, strain elf1, hits give low values 1.02 | locus YKR026C, strain gcn3, hits give low values 0.993 | locus YKR091W, strain srl3, hits give low values 1.02 | locus YLL001W, strain dnm1, hits give low values 1.02 | locus YLL026W, hits give low values 1.02 | locus YLL041C, strain sdh2, hits give low values 1.01 | locus YLR027C, strain aat2, hits give low values 1.02 | locus YLR113W, strain HOG1, hits give low values 0.97 | locus YLR221C, strain rsa3, hits give low values 1.01 | locus YLR258W, strain gsy2, hits give low values 1.01 | locus YLR262C, strain YPT6 (second series), hits give low values 1.02 | locus YLR320W, strain mms22, hits give low values 1.01 | locus YLR342W, strain FKS1, hits give low values 1.01 | locus YLR357W, strain rsc2, hits give low values 1.06 | locus YLR370C, strain arc18, hits give low values 1.01 | locus YLR384C, strain iki3, hits give low values 1.02 | locus YML120C, strain ndi1, hits give low values 1.01 | locus YMR058W, strain fet3, hits give low values 1.02 | locus YMR125W, strain sto1, hits give low values 1.03 | locus YMR129W, hits give low values 1 | locus YMR205C, strain PFK2, hits give low values 1.03 | locus YMR231W, strain pep5, hits give low values 1.01 | locus YNL071W, strain lat1, hits give low values 1.02 | locus YNL183C, strain NPR1, hits give low values 1 | locus YNL209W, strain ssb2, hits give low values 1.01 | locus YNL248C, strain rpa49, hits give low values 1.01 | locus YNL322C, strain KRE1 (second series), hits give low values 1.01 | locus YNR049C, strain mso1, hits give low values 1.02 | locus YOR001W, strain rrp6, hits give low values 1.01 | locus YOR070C, strain gyp1, hits give low values 1.01 | locus YOR080W, strain dia2, hits give low values 1.01 | locus YOR083W, strain WHI5, hits give low values 0.998 | locus YOR106W, strain vam3, hits give low values 1.01 | locus YOR231W, strain MKK1, hits give low values 1.02 | locus YOR265W, strain rbl2, hits give low values 1.01 | locus YOR270C, strain vph1, hits give low values 1.04 | locus YOR290C, strain snf2, hits give low values 1.01 | locus YPL051W, strain arl3, hits give low values 1.01 | locus YPL078C, strain atp4, hits give low values 1.02 | locus YPL106C, strain sse1, hits give low values 1.02 | locus YPL240C, strain hsp82, hits give low values 1.01 | locus YPL256C, strain CLN2, hits give low values 1.02
